# The supplement of paper PMC3545927
# Some of the results follow. The hit rate among all sequences tested is not known here.
# Target: furin, P09958
# Assay: furin cleavage Z-score vs untreated control; higher = more cleavage, active = 3.5 or more, inactive = 1 or less, 8 variable residues between constant flanks
# Outline: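 Furin cleavage was scored on 8-mer peptides joined to a cDNA oligonucleotide and bound to magnetic beads at the N-terminus. Digestion with purified furin (1:10 enzyme:substrate, 0.01 ml, 50 mM HEPES pH 7.5, CaCl2, NaCl) lasted 7.5, 15 or 30 min. Freed DNA was tagged with adapters by PCR, sequenced and counted; the cleavage Z-score is the lowess-adjusted log count versus furin-free reactions, scaled by median absolute deviation.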
# Sequence of furin, P09958 (P09958 whole entry): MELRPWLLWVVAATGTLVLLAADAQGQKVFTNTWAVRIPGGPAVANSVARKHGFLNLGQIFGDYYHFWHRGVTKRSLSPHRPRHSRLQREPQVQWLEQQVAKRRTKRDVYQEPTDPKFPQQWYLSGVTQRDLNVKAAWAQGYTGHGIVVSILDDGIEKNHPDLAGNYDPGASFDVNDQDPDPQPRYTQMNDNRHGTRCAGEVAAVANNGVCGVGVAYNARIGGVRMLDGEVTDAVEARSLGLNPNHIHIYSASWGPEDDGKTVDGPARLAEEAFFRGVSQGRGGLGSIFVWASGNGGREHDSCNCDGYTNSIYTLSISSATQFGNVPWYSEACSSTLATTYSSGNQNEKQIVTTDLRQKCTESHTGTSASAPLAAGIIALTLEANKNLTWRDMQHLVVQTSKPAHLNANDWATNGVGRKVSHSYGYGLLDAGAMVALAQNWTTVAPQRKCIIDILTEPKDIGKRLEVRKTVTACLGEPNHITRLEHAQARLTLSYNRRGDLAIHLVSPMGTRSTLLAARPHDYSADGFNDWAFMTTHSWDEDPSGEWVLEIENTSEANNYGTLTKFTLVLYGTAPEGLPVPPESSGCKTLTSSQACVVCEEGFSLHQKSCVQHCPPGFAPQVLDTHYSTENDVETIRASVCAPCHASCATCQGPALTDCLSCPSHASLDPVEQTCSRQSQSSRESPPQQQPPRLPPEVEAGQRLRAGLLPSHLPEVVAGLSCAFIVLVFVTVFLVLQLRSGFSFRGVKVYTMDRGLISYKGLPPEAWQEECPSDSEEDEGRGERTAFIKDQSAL
Sequence,furin cleavage Z-score (7.5 min),furin cleavage Z-score (15 min),furin cleavage Z-score (30 min)
CACYIKARAAAGNASASA [HC1518],-1.15 (inactive),-2.21 (inactive),-1.87 (inactive)
CALETTMRSPAGNASASA [HC761],-0.168 (inactive),-1 (inactive),-1.96 (inactive)
CACDECHSTDAGNASASA [HC818],0.0668 (inactive),-0.316 (inactive),-1.36 (inactive)
CAVVCCSMSSAGNASASA [HC2097],-1.16 (inactive),-0.774 (inactive),-1.81 (inactive)
CASLDPTFTIAGNASASA [HC893],-1.06 (inactive),-1.75 (inactive),-1.02 (inactive)
CASPARETRSAGNASASA [FS-627],5.25 (active),8.43 (active),6.33 (active)
CAMDARTDRSAGNASASA [FS-1375],1.8,-1.12 (inactive),0.78 (inactive)
CAQLRRTTRSAGNASASA [FS-285],7.33 (active),6.26 (active),6.25 (active)
CASPLRQNRSAGNASASA [FS-299],0.752 (inactive),0.557 (inactive),0.444 (inactive)
CAEYVTSTWVAGNASASA [HC2169],0.357 (inactive),0.186 (inactive),-1.53 (inactive)
CAAGAAIGSVAGNASASA [HC1078],-1.21 (inactive),0.457 (inactive),-0.822 (inactive)
CAEVVTSHWVAGNASASA [HC2215],-1.58 (inactive),-0.204 (inactive),0.171 (inactive)
CAVRARLLARAGNASASA [HC1624],-2.8 (inactive),-0.431 (inactive),-0.318 (inactive)
CAAAGRRLARAGNASASA [HC1253],4.08 (active),4.81 (active),4.86 (active)
CADPTTPLARAGNASASA [HC1564],-0.242 (inactive),-3 (inactive),-1.34 (inactive)
CAVDCCSMSYAGNASASA [HC2011],0.752 (inactive),-0.617 (inactive),0.379 (inactive)
CAARIRVKRYAGNASASA [FS-8],8.19 (active),7 (active),8.58 (active)
CALAERRVRIAGNASASA [FS-265],0.222 (inactive),0.166 (inactive),-2.18 (inactive)
CARCRRNKRIAGNASASA [FS-1649],4.5 (active),6.14 (active),4.22 (active)
CAFKNRSCRIAGNASASA [FS-768],-0.201 (inactive),0.864 (inactive),0.865 (inactive)
CAMHIRRKRIAGNASASA [FS-1235],8.17 (active),9.27 (active),7.92 (active)
CALILRSKRYAGNASASA [FS-1024],9.69 (active),10.5 (active),10.3 (active)

Sequence,furin cleavage Z-score (7.5 min),furin cleavage Z-score (15 min),furin cleavage Z-score (30 min)
CADFDSVIDCAGNASASA [HC884],-0.725 (inactive),-1.64 (inactive),-0.179 (inactive)
CAEVYCHRPSAGNASASA [HC2349],-0.918 (inactive),0.00682 (inactive),-0.904 (inactive)
CAAEECSQHLAGNASASA [HC1663],0.467 (inactive),0.000249 (inactive),1.4
CAAICGKYLFAGNASASA [HC1630],1.25,-1.22 (inactive),-0.719 (inactive)
CAFHIRRKRYAGNASASA [FS-651],11.7 (active),12.5 (active),10.9 (active)
CALTHPVTKYAGNASASA [HC979],-1.06 (inactive),1.08,1.75
CASRHRVTRYAGNASASA [FS-1489],9.37 (active),11.3 (active),10.7 (active)
CAAICRRKRYAGNASASA [FS-396],11.5 (active),13.2 (active),11.3 (active)
CANHVSPTHYAGNASASA [HC1124],-0.962 (inactive),0.0646 (inactive),-0.575 (inactive)
CANFISGIQYAGNASASA [HC1044],-0.934 (inactive),-0.739 (inactive),-0.721 (inactive)
CAANVRRKRYAGNASASA [FS-643],12.5 (active),13.8 (active),11.3 (active)
CASRGENCGYAGNASASA [HC1505],1.28,-1.03 (inactive),-0.54 (inactive)
CAFHIRRKRYAGNASASA [FU9],11 (active),12.5 (active),11.3 (active)
CAKMIGGHYVAGNASASA [HC624],-0.495 (inactive),-0.0648 (inactive),-0.0572 (inactive)
CACGSVFLVGAGNASASA [HC301],-1.62 (inactive),-1.91 (inactive),-1.35 (inactive)
CAEVVTSTWIAGNASASA [HC2244],0.57 (inactive),0.293 (inactive),0.802 (inactive)
CAEQPCHRPSAGNASASA [HC2342],-1.24 (inactive),2.02,-0.236 (inactive)
CAEREISVPAAGNASASA [HC1293],-0.452 (inactive),-1.55 (inactive),-0.526 (inactive)
CAGQLDLSGWAGNASASA [HC1642],-0.176 (inactive),0.869 (inactive),0.13 (inactive)
CARRRRNKRYAGNASASA [FS-1403],12.8 (active),14.4 (active),10.6 (active)
CALRRRRKRYAGNASASA [FS-944],11.8 (active),14.5 (active),10.2 (active)
CAEETTPCSGAGNASASA [HC1972],-1.3 (inactive),-1.71 (inactive),-0.823 (inactive)
